Data on five compounds can be found in PubChem BioAssay.

Assay [1] can be described thus: small molecules captured by biotinylated probe aFSTL3 – biochemical, small-molecule microarray, fluorescence 635/667, stem cell growth factor project, primary screen (AID 1064).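 Note: measures binding of the biotinylated anti-FSTL3 antibody to printed compounds.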 Conditions: higher = more signal.
Assay [2] can be described thus: binders from COS7 lysate, DM2A8 probe, primary screen, torsin A project, cell lysate, small-molecule microarray, fluorescence 635/667 (AID 1065). Conditions: higher = more signal, COS7 lysate expressing mutant human TOR1A.
Assay [3] is described as follows: small molecules captured by biotinylated probe aFGF2 – biochemical, small-molecule microarray, fluorescence 635/667, stem cell growth factor project, primary screen (AID 1067).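 Note: measures binding of biotinylated aFGF2 protein to printed compounds on slides; z-score merges feature fluorescence and signal-to-noise across triplicate slides.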 Conditions: higher = more signal.
Assay [4] in a line: small molecules captured by biotinylated probe aFGF10 – biochemical, small-molecule microarray, fluorescence 635/667, stem cell growth factor project, primary screen (AID 1071).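 Note: score merges 667 nm spot intensity and signal to noise from triplicate slides.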 Conditions: higher = more signal.
Assay [5] addresses Neurogenic locus notch homolog protein 2 (Homo sapiens) (UniProt Q04721). As to the kind of experiment: small molecules binding Notch2 protein – biochemical, small-molecule microarray, 635 nm fluorescence, stem cell growth factors, primary screen (AID 1073). Conditions: higher = more signal.
The target in assay [6] is Pro-neuregulin-1, membrane-bound isoform (Homo sapiens) (UniProt Q02297). Description: small molecules binding neuregulin-1 protein – biochemical, small-molecule microarray, fluorescence 635/667, psychiatric disease protein project, primary screen (AID 1075).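 Note: score combines 667 nm spot fluorescence with signal to noise.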 Conditions: NRG1 binding, 635 nm fluorescence, higher = more signal.
Sequence of Pro-neuregulin-1, membrane-bound isoform (Homo sapiens) (Q02297 whole entry, looked up, the tested form may be a part, canonical isoform): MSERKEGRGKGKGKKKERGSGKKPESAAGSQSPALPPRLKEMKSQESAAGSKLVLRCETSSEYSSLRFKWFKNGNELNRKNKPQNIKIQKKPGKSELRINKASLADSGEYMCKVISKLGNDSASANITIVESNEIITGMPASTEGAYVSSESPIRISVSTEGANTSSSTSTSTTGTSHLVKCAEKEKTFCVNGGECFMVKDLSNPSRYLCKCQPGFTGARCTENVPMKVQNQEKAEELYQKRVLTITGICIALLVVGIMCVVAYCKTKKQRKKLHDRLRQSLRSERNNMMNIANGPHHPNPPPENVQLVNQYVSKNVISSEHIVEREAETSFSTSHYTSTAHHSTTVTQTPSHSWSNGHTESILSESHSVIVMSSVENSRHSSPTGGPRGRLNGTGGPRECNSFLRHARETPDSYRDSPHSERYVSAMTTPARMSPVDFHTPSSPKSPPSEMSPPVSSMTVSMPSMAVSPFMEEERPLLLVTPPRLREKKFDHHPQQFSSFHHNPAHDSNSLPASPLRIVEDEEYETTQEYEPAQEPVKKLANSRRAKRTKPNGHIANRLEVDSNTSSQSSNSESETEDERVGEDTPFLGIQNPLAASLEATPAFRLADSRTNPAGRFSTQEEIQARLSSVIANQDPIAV
Assay [7] relates to Neuregulin-1 EGF-like domain. As to the kind of experiment: small molecules binding NRG1 EGF domain – biochemical, small-molecule microarray, 635 nm fluorescence, primary screen (AID 1081).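 Note: binding of the protein to compounds printed on small-molecule microarray slides.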 Conditions: higher = more signal.
Assay [8] is described as follows: FRG1 expression reporter modulators in myotubes – cell-based, C2C12 myotubes, firefly/Renilla luciferase, luminescence, FRG1 inhibition for FSHD, primary screen (AID 1084). Conditions: FRG1 promoter luciferase, higher = more signal, called active from +8 up or from −8 down.
The nature of assay [9]: small molecules captured by biotinylated probe aFST – biochemical, small-molecule microarray, fluorescence 635/667, stem cell growth factor project, primary screen (AID 1086).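 Note: score merges 667 nm fluorescence with signal-to-noise of each printed compound spot.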 Conditions: higher = more signal.
Assay [10] is described as follows: binders of probe aHhip on microarray, primary screen, stem cell growth factor project, biochemical, small-molecule microarray, fluorescence 635/667 (AID 1087).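 Note: score merges spot fluorescence at 667nm with spot signal to noise ratio.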 Conditions: higher = more signal.
Assay [11] deals with PRMT1 (protein arginine N-methyltransferase 1). Description: small molecules binding arginine methyltransferase PRMT1 – biochemical, small-molecule microarray, 635 nm fluorescence, primary screen (AID 1088).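 Note: binding of Prmt1 protein to compounds spotted on small-molecule microarray slides.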 Conditions: higher = more signal.
The nature of assay [12]: growth effects on S. cerevisiae YJM789 – YJM789 clinical isolate, OD600, 24 h, basal, primary screen (AID 1089).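 Note: growth of clinical yeast isolate S. cerevisiae YJM 789 seeded 1000 cells per well; test concentration not given here.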 Conditions: higher = more signal, called active from +8 up or from −8 down.
Assay [13] in a line: S. pombe growth modifiers, basal conditions – strain 972, OD600, 24 h, no modulator, primary screen (AID 1090).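 Note: basal condition with compound alone and no growth modifier present; test concentration not given here.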 Conditions: S. pombe 972 growth, higher = more signal, called active from +8 up or from −8 down.
A short description of assay [14]: budding yeast growth modifiers under rapamycin – strain BY4716, OD600, 96 h, primary screen (AID 1091). Note: test concentration not given here. Conditions: S. cerevisiae BY4716 + rapamycin, higher = more signal, called active from +8 up or from −8 down.
The target in assay [15] is Torsin-1A-interacting protein 2 (Homo sapiens) (UniProt Q8NFQ8). Description: small molecules binding lysate-expressed LULL1 – cell lysate, human LULL1 lysate, 635/667 nm fluorescence, primary screen (AID 1092).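 Note: probe is lysate of COS7 cells overexpressing human LULL1; score merges per-feature 667 nm fluorescence with signal-to-noise.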 Conditions: small-molecule microarray, hLULL1 lysate binding, 635 nm fluorescence; higher = more signal.
Sequence of Torsin-1A-interacting protein 2 (Homo sapiens) (Q8NFQ8 whole entry, looked up): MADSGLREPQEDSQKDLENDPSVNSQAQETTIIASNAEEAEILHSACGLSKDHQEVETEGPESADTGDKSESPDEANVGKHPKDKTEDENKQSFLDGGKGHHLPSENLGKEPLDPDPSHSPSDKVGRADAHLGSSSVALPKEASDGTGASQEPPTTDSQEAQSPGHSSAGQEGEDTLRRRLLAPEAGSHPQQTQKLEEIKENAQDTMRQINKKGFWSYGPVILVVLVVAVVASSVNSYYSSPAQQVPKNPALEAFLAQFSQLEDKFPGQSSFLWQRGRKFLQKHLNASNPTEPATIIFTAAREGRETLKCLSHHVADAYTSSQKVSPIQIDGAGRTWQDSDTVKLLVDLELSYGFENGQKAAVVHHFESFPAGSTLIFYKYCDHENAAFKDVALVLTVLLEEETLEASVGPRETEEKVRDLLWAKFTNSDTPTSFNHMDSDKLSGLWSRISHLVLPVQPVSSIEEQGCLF
Assay [16] in a line: optical density change of DRC41 E. coli – strain DRC41, OD650, 24 h, E. coli filamentation project, primary screen (AID 1093).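 Note: MC1000 strain lacking acrAB efflux and sulA so SOS filamentation is blocked; test concentration not given here.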 Conditions: E. coli DRC41 growth, higher = more signal, called active from +8 up or from −8 down.
Assay [17] can be described thus: probe aLefty2 binding to arrayed compounds – biochemical, biotinylated probe, 635/667 nm fluorescence, primary screen (AID 1094).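 Note: score merges spot fluorescence near 667 nm with spot signal-to-noise ratio.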 Conditions: small-molecule microarray, higher = more signal.
The subject of assay [18] is Noggin (protein binding on small-molecule microarray). As to the kind of experiment: small molecules binding Noggin protein – biochemical, 635/667 nm fluorescence, primary screen (AID 1095).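 Note: score merges 667 nm feature fluorescence with signal to noise over triplicate slides.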 Conditions: 635 nm fluorescence, higher = more signal.
The target of assay [19] is Neurogenic locus notch homolog protein 3 (Homo sapiens) (UniProt Q9UM47). Description: small molecules binding NOTCH3 protein – biochemical, 635/667 nm fluorescence, primary screen (AID 1096). Conditions: small-molecule microarray, 635 nm fluorescence, higher = more signal.
Sequence of Neurogenic locus notch homolog protein 3 (Homo sapiens) (Q9UM47 whole entry, looked up): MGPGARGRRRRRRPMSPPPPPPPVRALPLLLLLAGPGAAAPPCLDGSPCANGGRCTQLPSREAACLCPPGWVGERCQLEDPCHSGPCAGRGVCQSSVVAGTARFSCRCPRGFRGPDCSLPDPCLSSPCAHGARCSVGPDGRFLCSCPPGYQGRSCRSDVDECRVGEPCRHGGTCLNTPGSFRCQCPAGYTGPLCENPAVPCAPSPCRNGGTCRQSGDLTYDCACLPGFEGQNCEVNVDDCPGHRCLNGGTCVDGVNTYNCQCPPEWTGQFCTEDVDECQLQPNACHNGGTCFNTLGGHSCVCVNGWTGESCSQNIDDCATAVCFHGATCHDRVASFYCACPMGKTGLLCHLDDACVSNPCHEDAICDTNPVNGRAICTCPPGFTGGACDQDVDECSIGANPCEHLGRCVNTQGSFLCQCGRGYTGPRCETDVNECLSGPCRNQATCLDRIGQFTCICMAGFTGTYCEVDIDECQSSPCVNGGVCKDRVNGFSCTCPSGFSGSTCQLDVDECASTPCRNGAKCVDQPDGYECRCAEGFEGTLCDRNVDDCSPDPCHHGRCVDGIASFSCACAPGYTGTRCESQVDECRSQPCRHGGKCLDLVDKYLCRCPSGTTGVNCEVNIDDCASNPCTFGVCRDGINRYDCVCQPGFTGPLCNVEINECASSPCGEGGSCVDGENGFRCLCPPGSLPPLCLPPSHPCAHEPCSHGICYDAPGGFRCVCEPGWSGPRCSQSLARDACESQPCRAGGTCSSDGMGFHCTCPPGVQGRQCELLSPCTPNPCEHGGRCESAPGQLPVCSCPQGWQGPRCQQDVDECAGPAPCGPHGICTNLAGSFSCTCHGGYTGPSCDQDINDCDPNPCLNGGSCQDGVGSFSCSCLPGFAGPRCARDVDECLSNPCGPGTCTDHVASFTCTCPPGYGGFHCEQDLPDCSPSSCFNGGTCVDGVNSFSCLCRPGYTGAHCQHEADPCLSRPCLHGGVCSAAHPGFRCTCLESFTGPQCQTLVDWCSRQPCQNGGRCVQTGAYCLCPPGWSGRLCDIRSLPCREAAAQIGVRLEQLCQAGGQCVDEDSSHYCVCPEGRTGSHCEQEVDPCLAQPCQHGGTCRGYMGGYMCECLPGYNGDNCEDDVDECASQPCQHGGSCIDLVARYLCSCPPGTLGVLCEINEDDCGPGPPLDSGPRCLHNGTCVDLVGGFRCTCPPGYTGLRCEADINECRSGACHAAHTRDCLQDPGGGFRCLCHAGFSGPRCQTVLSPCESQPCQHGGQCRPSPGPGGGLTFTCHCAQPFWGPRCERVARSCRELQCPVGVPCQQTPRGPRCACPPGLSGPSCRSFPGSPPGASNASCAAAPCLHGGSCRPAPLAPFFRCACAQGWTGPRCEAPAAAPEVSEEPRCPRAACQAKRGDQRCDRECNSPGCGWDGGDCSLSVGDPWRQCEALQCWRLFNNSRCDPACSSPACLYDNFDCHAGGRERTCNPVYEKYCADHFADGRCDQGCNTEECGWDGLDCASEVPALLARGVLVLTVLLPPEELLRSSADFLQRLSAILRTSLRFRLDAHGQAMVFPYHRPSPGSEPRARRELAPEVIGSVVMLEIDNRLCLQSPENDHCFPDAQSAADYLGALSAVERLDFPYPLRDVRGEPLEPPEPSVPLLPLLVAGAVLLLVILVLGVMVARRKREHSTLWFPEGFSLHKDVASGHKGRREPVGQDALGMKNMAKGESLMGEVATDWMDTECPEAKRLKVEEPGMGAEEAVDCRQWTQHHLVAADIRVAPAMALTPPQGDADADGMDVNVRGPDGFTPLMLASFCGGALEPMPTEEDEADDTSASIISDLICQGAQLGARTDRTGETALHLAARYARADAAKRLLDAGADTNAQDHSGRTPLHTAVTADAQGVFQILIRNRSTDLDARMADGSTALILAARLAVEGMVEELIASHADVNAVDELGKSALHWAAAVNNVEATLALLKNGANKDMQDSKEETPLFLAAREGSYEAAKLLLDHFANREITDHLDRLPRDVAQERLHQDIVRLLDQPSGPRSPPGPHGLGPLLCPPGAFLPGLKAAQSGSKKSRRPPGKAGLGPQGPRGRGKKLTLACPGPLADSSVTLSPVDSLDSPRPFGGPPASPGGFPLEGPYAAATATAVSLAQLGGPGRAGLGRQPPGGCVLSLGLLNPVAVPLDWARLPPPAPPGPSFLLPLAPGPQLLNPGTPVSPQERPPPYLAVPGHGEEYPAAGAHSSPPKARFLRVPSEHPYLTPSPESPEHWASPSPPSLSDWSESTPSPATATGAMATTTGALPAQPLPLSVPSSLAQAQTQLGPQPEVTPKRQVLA
The nature of assay [20]: probe aEGFR binding to arrayed compounds – biochemical, biotinylated probe, 635/667 nm fluorescence, primary screen (AID 1097).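 Note: probe is a biotinylated anti-EGFR antibody binding compounds printed on slides; score combines fluorescence near 667 nm and signal to noise of each spot.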 Conditions: small-molecule microarray, higher = more signal.

Each structure is given as a SMILES string. Calls of active or inactive are those of the source.

On to `CC(c1ccccc1)C(O)C1C=CC2C(=O)N(c3ccccc3)C(=O)C2N1Nc1ccccc1` (stereo not given), for which the composite z-score is -0.245 in assay [1]; 0.2 in [2]; 0.0878 in assay [3]; 1.13 in assay [4]; 1.55 in assay [5]; 1.53 in assay [6]. Moreover, the composite z-score was found to be 1.34 in assay [7]; 1.38 in assay [9]; 0.179 in [10]; 1.54 in [11]; 3.62 in [15]; 0.0008 in [17]. Moreover, the figures for the composite z-score in assay [18], in assay [19] and in [20] were 0.833, 1.05 and 0.0038, respectively. The z-score in assay [8] was -1.41 (inactive); in assay [12] it was 0.205 (inactive); in assay [13], 1.23 (inactive); in assay [14], 0.442 (inactive); in assay [16], -0.702 (inactive).
`O=C1N(CCS(=O)(=O)c2ccccc2)c2ccccc2[C@@H]2OC(c3ccc(OCCCO)cc3)=N[C@]12Cc1ccccc1`: the composite z-score in assay [1] is -0.0695; in assay [2] it was 0.437; in assay [3] it was -0.165; in assay [4], 0.307; in [5], 0.849; in [6] it was 1.38. The composite z-score is 1.29 in [7]; 0.57 in assay [9]; -0.156 in assay [10]; 1.56 in assay [11]; 2.45 in assay [15]; -0.0248 in assay [17]. In addition, the composite z-score in assay [18] is 1.59; in [19] it was 1.12; in assay [20], -0.0435. Further, the z-score was -4.02 (inactive) in assay [8]; -2.18 (inactive) in assay [12]; -2.2 (inactive) in assay [13]; 3.02 (inactive) in assay [14]; 0.736 (inactive) in assay [16].
On to `CCCCC(=C=CC[C@@H](O)c1ccc(CO)o1)CCO`, for which the composite z-score in assay [1] was -0.369; in [2], 0.152; in assay [3] it was -0.0602; in assay [4], 0.143; in assay [5] it was -0.168; in assay [6], 0.457. Moreover, the composite z-score in assay [7] is 1.19; in assay [9], -0.118; in [10], 0.238; in [11] it was 0.954; in [15], 0.418; in assay [17], -0.13. Moreover, the composite z-score in [18] was 0.436; in assay [19] it was 0.0341; in assay [20] it was -0.071. The z-score in assay [8] is 0.161 (inactive); in assay [12] it was 1.46 (inactive); in [13], -0.614 (inactive); in assay [14], 0.297 (inactive); in assay [16], 0.572 (inactive).
As to `O=C1O[C@@H](c2ccccc2)[C@@H](c2ccccc2)N2[C@@H](c3ccccc3OCCO)[C@]3(C(=O)Nc4ccccc43)[C@@H](C(=O)O)[C@H]12`, the composite z-score was -0.229 in assay [1]; -0.0324 in [2]; 0.0301 in assay [3]; 0.551 in [4]; 0.522 in assay [5]; 1.57 in assay [6]. Besides, the composite z-score in assay [7] is 1.12; in assay [9] it was -0.0073; in assay [10], 0.0524; in assay [11], 1.02; in assay [15], 3.02; in assay [17], -0.175. In addition, the composite z-score in assay [18] is -0.314; in [19] it was 0.406; in [20] it was -0.185. For the same compound, the z-score in [8] was -1.84 (inactive); in assay [12], 0.232 (inactive); in [13], -1.1 (inactive); in assay [14] it was -1.17 (inactive); in assay [16], -0.413 (inactive).
Regarding `CS(=O)(=O)CCOC(=O)C1=CC(CCCO)=CC(c2ccc(CN3CCCC3)cc2)N(Cc2cccc(OC(F)(F)F)c2)C=C1C(=O)OCCS(C)(=O)=O` (stereo not given), the composite z-score turned out to be 0.384 in assay [1]; 0.851 in assay [2]; 0.0036 in [3]; 0.952 in assay [4]; 0.978 in assay [5]; 0.691 in [6]. The composite z-score in assay [7] amounted to 0.909; in assay [9], 0.66; in assay [10] it was 0.154; in assay [11] it was 1.57; in assay [15], 2.62; in assay [17] it was 0.336. Moreover, the results for the composite z-score in [18], in assay [19] and in [20] were 0.738, 1.13 and 0.172, respectively. In addition, the z-score in assay [8] is 0.173 (inactive); in [12], 0.441 (inactive); in assay [13], -12.9 (active); in assay [14], -0.805 (inactive); in assay [16], -1.05 (inactive).
